# Activity calls are given as the source filed them. The calls were made as follows: active = hit-call score of the fitted dose curve at least 0.9, where 1 is the maximum; inactive = score below 0.9.
# Columns and labels:
# [1] = APR_HepG2_CellLoss_72hr: Apredica 72-hour HepG2 Assay for Cell Loss (AID 2282915); conditions: high-content imaging
# How it was run: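 HepG2 cells exposed 72 h to compound at 0.39–200 uM (10 concentrations, duplicate) in 0.5% DMSO. Fixed with 3.7% formaldehyde and Hoechst 33342-stained. Imaged at 20x; nuclear count gives cell number, fitted bidirectionally versus DMSO.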
# [2] = APR_HepG2_P-H2AX_72hr: Apredica 72-hour HepG2 Assay for H2AX Phosphorylation (AID 2282916); conditions: imaging, actives raise or lower the signal;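 also: phospho-histone H2A.x immunostain intensity per cell marking DNA damage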
# How it was run: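 Human hepatoma HepG2 cells are dosed across ten concentrations (0.39 to 200 uM, 0.5% v/v DMSO) and incubated 72 hr. Phospho-histone H2A.x is then detected by antibody staining alongside c-Jun and Hoechst, and quantified by automated fluorescence imaging.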
# [3] = APR_HepG2_MitoMembPot_72hr: Apredica 72-hour HepG2 Assay for Mitochondrial Membrane Potential (AID 2282917); conditions: imaging, actives raise or lower the signal
# How it was run: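 HepG2 cells dosed 72 hr with compound at 0.39–200 uM in duplicate, 0.5% v/v DMSO final. Mitochondria stained with 250 nM MitoTracker Red CMXRos for 30 min before formaldehyde fixation, imaged by high-content fluorescence; bidirectional fit versus DMSO.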
# [4] = APR_HepG2_MitoticArrest_72hr: Apredica 72-hour HepG2 Assay for Mitotic Arrest (AID 2282918); conditions: high-content imaging, actives raise or lower the signal
# How it was run: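 HepG2 cells treated 72 h at 0.39–200 uM, 0.5% DMSO final; formaldehyde-fixed, stained with Hoechst 33342 and phospho-histone H3 antibody, imaged by high-content fluorescence; bidirectional fit versus DMSO.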
# [5] = APR_HepG2_MicrotubuleCSK_72hr: Apredica 72-hour HepG2 Assay for Microtubule CSK Stabilty (AID 2282919); conditions: HepG2 microtubule cytoskeleton, high-content imaging, actives raise or lower the signal
# How it was run: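 HepG2, 72 hr cmpd exposure, 0.39–200 uM (10 pts, duplicate), 0.5% DMSO. 3.7% formaldehyde fix, 0.5% Triton perm, anti-alpha-tubulin/Cy5 plus Hoechst. HCS fluorescence intensity; bidirectional fit vs DMSO baseline; taxol as positive control.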
# [6] = APR_HepG2_P-H2AX_24hr: Apredica 24-hour HepG2 Assay for H2AX Phosphorylation (AID 2282920); conditions: high-content imaging, actives raise or lower the signal
# How it was run: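 HepG2 cells dosed 24 h at 0.39–200 uM (10 points, duplicate, 0.5% DMSO final). Formaldehyde-fixed and permeabilized, then immunostained for phospho-H2A.x with Hoechst. Fluorescence quantified by high-content imaging, fitted bidirectionally versus DMSO.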
# [7] = APR_HepG2_StressKinase_24hr: Apredica 24-hour HepG2 Assay for Stress Kinase (AID 2282922); conditions: HepG2 stress kinase (phospho-c-Jun) imaging, actives raise or lower the signal
# How it was run: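 Read-out: phospho-c-Jun immunofluorescence (Cy3 secondary) quantified by high-content imaging at 20x, nuclei defined by Hoechst 33342. Human HepG2 liver cells dosed 24 hr, 0.39–200 uM, DMSO 0.5% v/v; gain or loss of signal fitted relative to DMSO.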
# [8] = APR_HepG2_p53Act_72hr: Apredica 72-hour HepG2 Assay for p53 Activation (AID 2282923); conditions: high-content imaging, actives raise or lower the signal;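 also: average cellular p53 protein immunofluorescence intensity in HepG2 cells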
# How it was run: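 Imaging-based endpoint: after 72 hr compound exposure (up to 200 uM, 0.5% DMSO), fixed and permeabilized monolayers were labelled with anti-p53 antibody and imaged; signal change in either direction was fitted relative to DMSO controls.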
# [9] = APR_HepG2_MitoMass_72hr: Apredica 72-hour HepG2 Assay for Mitochondrial Mass (AID 2282924); conditions: high-content imaging, actives raise or lower the signal;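 also: MitoTracker Red CMXRos stain intensity per cell imaged as mitochondrial mass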
# How it was run: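 Read-out: MitoTracker Red fluorescence intensity from automated imaging (20x, six fields per well) in human HepG2 liver cells. Dosing ran 72 hr, 0.39–200 uM, 0.5% DMSO; bidirectional curve fitting versus DMSO baseline.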
# [10] = APR_HepG2_NuclearSize_72hr: Apredica 72-hour HepG2 Assay for Nuclear Size (AID 2282925); conditions: high-content imaging, actives raise or lower the signal
# How it was run: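 Read-out: nuclear diameter from Hoechst 33342 images (ArrayScan, 20x, six fields/well), via cell-cycle image analysis. HepG2 were dosed 0.39–200 uM for 72 hr in 0.5% DMSO. Bidirectional fit relative to DMSO.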
# [11] = ATG_CRE_CIS: Attagene CIS-FACTORIAL HepG2 Assay for human cAMP Responsive Element (CRE) binding protein 3 (AID 2282926); conditions: HepG2 CRE cis-reporter, Attagene multiplexed mRNA; actives raise or lower the signal
# How it was run: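 Induced reporter mRNA from a CRE cis element, measured in HepG2 among many multiplexed units at 24 h. Detection used RT-PCR plus capillary electrophoresis of fluorescent fragments; DMSO served as negative control.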
# [12] = molecular target: CCAAT/enhancer-binding protein beta (Homo sapiens) (UniProt P17676); assay: ATG_C_EBP_CIS: Attagene CIS-FACTORIAL HepG2 Assay for human CCAAT/Enhancer Binding Protein (C/EBP) beta (AID 2282927); conditions: HepG2 Attagene cis-factorial transcription factor reporter; actives raise or lower the signal
# Chain of CCAAT/enhancer-binding protein beta (Homo sapiens) (P17676 whole entry, looked up): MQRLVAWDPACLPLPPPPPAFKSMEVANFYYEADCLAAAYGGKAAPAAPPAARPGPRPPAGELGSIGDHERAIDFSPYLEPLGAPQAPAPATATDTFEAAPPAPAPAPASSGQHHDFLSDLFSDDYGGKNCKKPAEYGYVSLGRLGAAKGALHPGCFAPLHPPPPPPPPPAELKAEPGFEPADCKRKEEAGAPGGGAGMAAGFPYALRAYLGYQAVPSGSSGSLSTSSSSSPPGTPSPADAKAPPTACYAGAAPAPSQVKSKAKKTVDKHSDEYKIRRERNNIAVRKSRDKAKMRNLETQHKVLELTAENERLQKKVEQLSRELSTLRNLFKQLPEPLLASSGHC
# How it was run: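 HepG2 transiently transfected with multiplexed reporter units under cis-regulatory promoters reporting endogenous C/EBPb activity. After 24 h exposure, reporter mRNA assayed by RT-PCR, fluorescent labelling, HpaI digestion and capillary electrophoresis; bidirectional fitting versus DMSO.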
# [13] = ATG_CMV_CIS: Attagene CIS-FACTORIAL HepG2 Assay for human CMV (Internal Marker) (AID 2282928); conditions: HepG2 CMV promoter reporter, transcription factor profiling; actives raise or lower the signal;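 also: endpoint acts as a background internal control marker rather than a target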
# How it was run: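 Reporter transcripts from transfected HepG2 cells are isolated after 24 h of chemical dosing, reverse-transcribed and amplified. Fragments labeled with 6-FAM are cut with HpaI and quantified by capillary electrophoresis; DMSO defines baseline.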
# [14] = ATG_DR4_LXR_CIS: Attagene CIS-FACTORIAL HepG2 Assay for human Liver X Receptor (LXR), DR4 submotif (AID 2282929); conditions: HepG2 Attagene DR4 cis-reporter, mRNA transcription; actives raise or lower the signal
# How it was run: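 Endogenous factor activity at a DR4 cis-element is read as reporter mRNA in transiently transfected HepG2 cells. Exposure lasts 24 h; transcripts are amplified, fluorescently labelled and sized by capillary electrophoresis, with DMSO as baseline.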
# [15] = molecular target: Aryl hydrocarbon receptor (Homo sapiens) (UniProt P35869); assay: ATG_Ahr_CIS: Attagene CIS-FACTORIAL HepG2 Assay for human Aryl Hydrocarbon Receptor (Ahr) (AID 2282930); conditions: HepG2 AhR cis-factorial reporter transcription; actives raise or lower the signal
# Chain of Aryl hydrocarbon receptor (Homo sapiens) (P35869 whole entry, looked up): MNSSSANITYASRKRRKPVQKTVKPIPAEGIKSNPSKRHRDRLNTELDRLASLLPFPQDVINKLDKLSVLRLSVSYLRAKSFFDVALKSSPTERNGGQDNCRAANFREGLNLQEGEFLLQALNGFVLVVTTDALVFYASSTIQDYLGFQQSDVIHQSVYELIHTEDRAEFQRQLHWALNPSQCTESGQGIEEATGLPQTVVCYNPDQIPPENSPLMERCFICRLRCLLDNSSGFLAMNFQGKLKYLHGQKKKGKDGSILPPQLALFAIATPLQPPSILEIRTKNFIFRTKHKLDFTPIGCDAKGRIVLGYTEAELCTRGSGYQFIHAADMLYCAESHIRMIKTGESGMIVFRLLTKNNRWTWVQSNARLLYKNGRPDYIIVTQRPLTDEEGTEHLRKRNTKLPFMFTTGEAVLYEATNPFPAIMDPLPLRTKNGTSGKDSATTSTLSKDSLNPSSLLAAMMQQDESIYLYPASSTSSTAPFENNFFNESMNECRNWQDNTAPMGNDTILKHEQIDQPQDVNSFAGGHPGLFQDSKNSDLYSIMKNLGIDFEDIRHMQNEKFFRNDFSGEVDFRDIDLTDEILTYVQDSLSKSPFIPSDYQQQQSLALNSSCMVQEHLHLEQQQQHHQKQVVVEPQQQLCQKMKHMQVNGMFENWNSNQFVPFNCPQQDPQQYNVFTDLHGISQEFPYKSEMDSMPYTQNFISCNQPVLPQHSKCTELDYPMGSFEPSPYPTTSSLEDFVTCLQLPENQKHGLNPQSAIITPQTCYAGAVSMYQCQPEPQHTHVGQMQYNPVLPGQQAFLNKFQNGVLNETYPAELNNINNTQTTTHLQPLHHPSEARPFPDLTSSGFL
# How it was run: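 HepG2 cells transiently transfected with cis-element-driven multiplexed reporter units; endogenous AhR activity read as reporter mRNA 24 h after dosing, via RT-PCR, 6-FAM labelling, HpaI digestion and capillary electrophoresis. Bidirectional fit relative to DMSO.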
# [16] = ATG_AP_1_CIS: Attagene CIS-FACTORIAL HepG2 Assay for human Activator Protein 1 (AP-1) (AID 2282931); conditions: HepG2 Attagene cis-factorial AP-1 reporter mRNA; actives raise or lower the signal
# How it was run: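 Fluorescence of labelled PCR fragments separated by capillary electrophoresis gives reporter mRNA levels. HepG2 with transfected cis-regulated reporter units, 24 h exposure; DMSO serves as baseline for bidirectional curve fits.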
# [17] = ATG_AP_2_CIS: Attagene CIS-FACTORIAL HepG2 Assay for human Activator Protein 2 (AP-2) (AID 2282932); conditions: HepG2 AP-2 cis-reporter, Attagene transcription factor profiling; actives raise or lower the signal
# How it was run: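 Liver-derived HepG2 line, cis-reporter system measuring endogenous factors; 24 h dosing; reporter mRNA detected by fluorescent RT-PCR and capillary electrophoresis.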
# [18] = ATG_BRE_CIS: Attagene CIS-FACTORIAL HepG2 Assay for human Bone Morphogenetic Protein (BMP) Response Element (BRE) (AID 2282933); conditions: HepG2 BMP response element reporter, Attagene transcription factor profiling; actives raise or lower the signal
# How it was run: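 Gain- or loss-of-signal was derived by bidirectional fitting against DMSO controls. The signal came from reporter mRNA, measured by RT-PCR and capillary electrophoresis, in HepG2 cells transiently carrying multiple reporter units and dosed for 24 h.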
# [19] = molecular target: Retinoic acid receptor alpha (Homo sapiens) (UniProt P10276); assay: ATG_DR5_RAR_CIS: Attagene CIS-FACTORIAL HepG2 Assay for human Retinoic Acid Receptor Alpha (RARE), DR5 submotif (AID 2282934); conditions: HepG2 Attagene cis-factorial RARE DR5 reporter, mRNA; actives raise or lower the signal;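 as to AC50: reporter responds to endogenous RAR alpha beta and gamma in HepG2 not RARA alone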
# Chain of Retinoic acid receptor alpha (Homo sapiens) (P10276 whole entry, looked up): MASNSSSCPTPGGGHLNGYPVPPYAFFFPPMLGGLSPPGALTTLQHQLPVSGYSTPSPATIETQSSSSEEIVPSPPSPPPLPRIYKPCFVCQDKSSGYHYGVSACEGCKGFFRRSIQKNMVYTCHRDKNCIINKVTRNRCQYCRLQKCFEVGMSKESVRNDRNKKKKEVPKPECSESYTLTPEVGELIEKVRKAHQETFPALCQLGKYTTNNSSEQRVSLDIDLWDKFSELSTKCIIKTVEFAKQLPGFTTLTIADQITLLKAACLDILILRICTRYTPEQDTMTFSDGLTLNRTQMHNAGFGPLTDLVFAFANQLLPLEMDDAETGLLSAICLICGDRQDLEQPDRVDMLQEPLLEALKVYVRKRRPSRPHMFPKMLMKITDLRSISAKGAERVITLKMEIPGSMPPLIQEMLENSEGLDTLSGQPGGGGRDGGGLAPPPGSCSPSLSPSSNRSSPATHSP
# How it was run: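 HepG2 cells transiently transfected with multiplexed reporter units; DR5 cis-element drives reporter through endogenous transcription factors. After 24 h dosing, reporter mRNA quantified by RT-PCR, fluorescent labeling, HpaI digestion and capillary electrophoresis; bidirectional fitting versus DMSO.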
# [20] = APR_HepG2_StressKinase_72hr: Apredica 72-hour HepG2 Assay for Stress Kinase (AID 2282921); conditions: HepG2 stress kinase (phospho-c-Jun) imaging, actives raise or lower the signal
# How it was run: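 After a 72 h compound treatment spanning 0.39 to 200 uM, formaldehyde-fixed cells are labelled for phosphorylated c-Jun and nuclei, imaged by automated fluorescence microscopy, and activity is fitted in both directions relative to DMSO controls.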
smiles,measurement,setting,value
CCSC(=O)N1CCCCCC1,outcome,[1],inactive
same,outcome,[2],inactive
same,outcome,[3],inactive
same,outcome,[4],inactive
same,outcome,[5],inactive
same,outcome,[6],inactive
same,outcome,[7],inactive
same,outcome,[8],inactive
same,outcome,[9],inactive
same,outcome,[10],inactive
same,outcome,[11],inactive
same,outcome,[12],inactive
same,outcome,[13],inactive
same,outcome,[14],inactive
same,outcome,[15],inactive
same,outcome,[16],inactive
same,outcome,[17],inactive
same,outcome,[18],inactive
same,outcome,[19],inactive
Nc1c(Cl)c(F)nc(OCC(=O)O)c1Cl,outcome,[1],inactive
same,outcome,[2],inactive
same,outcome,[4],inactive
same,outcome,[5],inactive
same,outcome,[6],inactive
same,outcome,[20],inactive
same,outcome,[7],inactive
same,outcome,[8],inactive
same,outcome,[9],inactive
same,outcome,[10],inactive
same,outcome,[11],inactive
same,outcome,[12],inactive
same,outcome,[13],inactive
same,outcome,[14],inactive
same,outcome,[15],inactive
same,outcome,[16],inactive
same,outcome,[17],inactive
same,outcome,[18],inactive
same,outcome,[19],inactive
COP(=S)(OC)Oc1ccc([N+](=O)[O-])c(C)c1,AC50,[1],87.9 µM (active)
same,outcome,[2],inactive
same,outcome,[3],inactive
same,outcome,[4],inactive
same,outcome,[5],inactive
same,outcome,[6],inactive
same,outcome,[7],inactive
same,outcome,[8],inactive
same,outcome,[10],inactive
same,AC50,[11],17.8 µM (active)
same,outcome,[12],inactive
same,outcome,[13],inactive
same,outcome,[14],inactive
same,outcome,[15],inactive
same,AC50,[16],68 µM (active)
same,outcome,[17],inactive
same,AC50,[18],32.7 µM (active)
CSC(=O)c1c(C(F)F)nc(C(F)(F)F)c(C(=O)SC)c1CC(C)C,AC50,[1],73.9 µM (active)
same,outcome,[2],inactive
same,AC50,[4],67.7 µM (active)
same,AC50,[5],64.6 µM (active)
same,outcome,[6],inactive
same,outcome,[20],inactive
same,outcome,[7],inactive
same,outcome,[8],inactive
same,outcome,[9],inactive
same,outcome,[10],inactive
same,outcome,[11],inactive
same,outcome,[12],inactive
same,outcome,[13],inactive
same,AC50,[14],4.51 µM (active)
same,AC50,[15],81.5 µM (active)
same,outcome,[16],inactive
same,outcome,[17],inactive
same,outcome,[18],inactive
same,AC50,[19],1.28 µM (active)
O=P(O)(O)CCCl,outcome,[1],inactive
same,outcome,[2],inactive
same,outcome,[3],inactive
same,outcome,[4],inactive
same,outcome,[5],inactive
same,outcome,[6],inactive
same,outcome,[7],inactive
same,outcome,[8],inactive
same,outcome,[10],inactive
same,outcome,[11],inactive
same,outcome,[12],inactive
same,outcome,[13],inactive
same,outcome,[14],inactive
same,outcome,[15],inactive
same,outcome,[16],inactive
same,outcome,[17],inactive
same,outcome,[18],inactive
same,outcome,[19],inactive
CC(C)C1(C)N=C(c2ncccc2C(=O)O)NC1=O (stereo not drawn),outcome,[1],inactive
same,outcome,[2],inactive
same,outcome,[3],inactive
same,outcome,[4],inactive
same,outcome,[5],inactive
same,outcome,[6],inactive
same,outcome,[7],inactive
same,outcome,[8],inactive
same,outcome,[9],inactive
same,outcome,[10],inactive
same,outcome,[11],inactive
same,outcome,[12],inactive
same,outcome,[13],inactive
same,outcome,[14],inactive
same,outcome,[15],inactive
same,outcome,[16],inactive
same,outcome,[17],inactive
same,outcome,[18],inactive
C=CCOC(=O)C(C)(C)OC(=O)c1cc(-n2c(=O)cc(C(F)(F)F)n(C)c2=O)ccc1Cl,AC50,[1],97.7 µM (active)
same,outcome,[2],inactive
same,AC50,[4],90.1 µM (active)
same,AC50,[5],100 µM (active)
same,outcome,[6],inactive
same,outcome,[20],inactive
same,outcome,[7],inactive
same,outcome,[8],inactive
same,outcome,[9],inactive
same,outcome,[10],inactive
same,AC50,[11],13.3 µM (active)
same,outcome,[12],inactive
same,outcome,[13],inactive
same,outcome,[14],inactive
same,outcome,[15],inactive
same,outcome,[16],inactive
same,outcome,[17],inactive
same,outcome,[18],inactive
